Drawing on ChEMBL document CHEMBL1961873, “Compounds: GSK PKIS; Assays: Nanosyn kinase panel” (2012), this text covers inhibition for 6 compounds.

Molecules are shown by their SMILES.

Test [1] addresses Mitogen-activated protein kinase 3 (Homo sapiens) (UniProt P27361). The following applies: at 1 µM.
Test [2] has as its target SRSF protein kinase 3 (Homo sapiens) (UniProt Q9UPE1). The following applies: at 0.1 µM.
The target is the same in test [3]. To be noted: at 1 µM.
Test [4] addresses Mitogen-activated protein kinase 14 (Homo sapiens) (UniProt Q16539). The following applies: at 0.1 µM.
Test [5] has the same target. The following applies: at 1 µM.
Test [6] has as its target Mitogen-activated protein kinase 11 (Homo sapiens) (UniProt Q15759). To be noted: at 0.1 µM.
Test [7] has the same target. The following applies: at 1 µM.
Test [8] addresses T1, Mitogen-activated protein kinase 13 (Homo sapiens) (UniProt O15264).
T1 sequence (whole entry): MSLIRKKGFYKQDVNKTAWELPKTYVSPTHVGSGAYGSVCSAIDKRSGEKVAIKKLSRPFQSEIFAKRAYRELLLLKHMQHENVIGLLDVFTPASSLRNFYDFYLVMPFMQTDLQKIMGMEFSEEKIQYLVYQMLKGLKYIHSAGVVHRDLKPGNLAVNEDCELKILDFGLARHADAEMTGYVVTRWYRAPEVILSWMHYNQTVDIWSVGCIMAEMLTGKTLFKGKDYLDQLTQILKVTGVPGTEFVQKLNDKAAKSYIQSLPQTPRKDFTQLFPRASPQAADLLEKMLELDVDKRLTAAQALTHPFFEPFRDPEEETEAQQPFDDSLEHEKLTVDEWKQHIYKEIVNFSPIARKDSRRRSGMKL
To be noted: at 0.1 µM.

For test [9], the target named is T1, Mitogen-activated protein kinase 13 (Homo sapiens). To be noted: at 1 µM.
For test [10], the target named is T2, Mitogen-activated protein kinase 12 (Homo sapiens) (UniProt P53778).
T2 sequence (whole entry): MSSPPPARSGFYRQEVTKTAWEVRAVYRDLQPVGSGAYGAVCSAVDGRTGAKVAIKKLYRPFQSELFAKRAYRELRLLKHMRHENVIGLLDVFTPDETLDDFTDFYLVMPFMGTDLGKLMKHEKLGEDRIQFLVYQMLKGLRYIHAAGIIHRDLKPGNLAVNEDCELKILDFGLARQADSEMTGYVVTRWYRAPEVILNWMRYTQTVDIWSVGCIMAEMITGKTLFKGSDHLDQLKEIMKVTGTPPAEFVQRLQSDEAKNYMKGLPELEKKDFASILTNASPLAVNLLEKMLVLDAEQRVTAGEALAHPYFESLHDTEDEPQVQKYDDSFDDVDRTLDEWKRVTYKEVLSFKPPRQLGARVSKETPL
To be noted: at 0.1 µM.

For test [11], the target named is T2, Mitogen-activated protein kinase 12 (Homo sapiens). The following applies: at 1 µM.
Test [12] addresses SRSF protein kinase 1 (Homo sapiens) (UniProt Q96SB4). To be noted: at 0.1 µM.
For test [13] the target is unchanged. To be noted: at 1 µM.
Test [14] addresses Phosphatidylinositol 4,5-bisphosphate 3-kinase catalytic subunit alpha isoform (Homo sapiens) (UniProt P42336). The following applies: at 0.1 µM.
For test [15] the target is unchanged. The following applies: at 1 µM.
Test [16] has as its target T3, Phosphatidylinositol 4,5-bisphosphate 3-kinase catalytic subunit delta isoform (Homo sapiens) (UniProt O00329).
T3 sequence (whole entry): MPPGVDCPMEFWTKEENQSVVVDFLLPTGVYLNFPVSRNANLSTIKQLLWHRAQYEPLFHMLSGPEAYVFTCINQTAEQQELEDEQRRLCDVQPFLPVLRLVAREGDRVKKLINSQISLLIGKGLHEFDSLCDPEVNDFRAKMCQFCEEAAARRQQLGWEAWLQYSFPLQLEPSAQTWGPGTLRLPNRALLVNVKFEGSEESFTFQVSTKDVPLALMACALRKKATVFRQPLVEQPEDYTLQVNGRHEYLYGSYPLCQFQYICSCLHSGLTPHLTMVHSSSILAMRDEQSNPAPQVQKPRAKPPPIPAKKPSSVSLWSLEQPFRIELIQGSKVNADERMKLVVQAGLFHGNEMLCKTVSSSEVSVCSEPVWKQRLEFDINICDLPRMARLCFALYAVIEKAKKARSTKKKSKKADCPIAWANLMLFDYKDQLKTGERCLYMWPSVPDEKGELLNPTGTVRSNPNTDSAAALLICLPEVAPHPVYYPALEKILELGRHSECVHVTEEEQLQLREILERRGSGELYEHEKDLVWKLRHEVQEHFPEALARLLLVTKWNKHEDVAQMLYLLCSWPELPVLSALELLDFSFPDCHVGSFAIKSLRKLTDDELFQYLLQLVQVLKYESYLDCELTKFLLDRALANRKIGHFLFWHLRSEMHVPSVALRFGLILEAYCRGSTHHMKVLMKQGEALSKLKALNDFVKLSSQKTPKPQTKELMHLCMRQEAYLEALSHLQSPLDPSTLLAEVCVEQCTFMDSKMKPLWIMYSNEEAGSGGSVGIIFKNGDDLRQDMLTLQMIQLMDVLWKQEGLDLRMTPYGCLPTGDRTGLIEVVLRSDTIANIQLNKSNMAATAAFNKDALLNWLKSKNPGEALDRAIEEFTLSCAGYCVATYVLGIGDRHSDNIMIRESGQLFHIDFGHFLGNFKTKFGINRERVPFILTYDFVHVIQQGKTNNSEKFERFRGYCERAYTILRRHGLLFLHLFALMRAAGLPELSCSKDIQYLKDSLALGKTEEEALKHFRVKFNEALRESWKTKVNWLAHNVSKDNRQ
To be noted: at 0.1 µM.

Test [17] has as its target T3, Phosphatidylinositol 4,5-bisphosphate 3-kinase catalytic subunit delta isoform (Homo sapiens). To be noted: at 1 µM.
The target of test [18] is Phosphatidylinositol 4-kinase beta (Homo sapiens) (UniProt Q9UBF8). The following applies: at 0.1 µM.
Phosphatidylinositol 4-kinase beta (Homo sapiens), sequence (Q9UBF8 2-816 limits assumed): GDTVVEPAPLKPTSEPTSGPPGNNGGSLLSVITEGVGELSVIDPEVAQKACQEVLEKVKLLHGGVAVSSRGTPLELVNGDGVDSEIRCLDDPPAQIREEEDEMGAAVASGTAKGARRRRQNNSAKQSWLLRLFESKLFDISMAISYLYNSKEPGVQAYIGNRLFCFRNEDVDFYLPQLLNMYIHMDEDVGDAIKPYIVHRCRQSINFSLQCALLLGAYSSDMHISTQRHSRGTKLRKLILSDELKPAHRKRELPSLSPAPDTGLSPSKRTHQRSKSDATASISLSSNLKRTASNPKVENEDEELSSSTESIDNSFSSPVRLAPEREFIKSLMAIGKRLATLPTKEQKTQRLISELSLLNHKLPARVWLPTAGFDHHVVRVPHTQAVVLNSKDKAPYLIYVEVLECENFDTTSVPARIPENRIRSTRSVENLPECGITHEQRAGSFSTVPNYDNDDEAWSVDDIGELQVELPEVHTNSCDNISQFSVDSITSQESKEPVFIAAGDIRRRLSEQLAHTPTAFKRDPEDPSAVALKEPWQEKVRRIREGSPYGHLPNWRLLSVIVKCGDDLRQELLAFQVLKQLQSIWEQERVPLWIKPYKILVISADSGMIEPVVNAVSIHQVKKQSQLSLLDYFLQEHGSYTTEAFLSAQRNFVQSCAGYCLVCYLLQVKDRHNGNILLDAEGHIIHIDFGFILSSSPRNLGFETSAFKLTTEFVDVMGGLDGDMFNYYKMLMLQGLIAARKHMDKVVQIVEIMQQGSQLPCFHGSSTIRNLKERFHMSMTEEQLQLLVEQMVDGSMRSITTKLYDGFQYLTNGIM
Test [19] shares this target. To be noted: at 1 µM.
For test [20], the target named is Sphingosine kinase 1 (Homo sapiens) (UniProt Q9NYA1). The following applies: at 0.1 µM.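 Further: mean percent inhibition of SPHK1 activity, measured within the GSK PKIS screening panel.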
Sphingosine kinase 1 (Homo sapiens), sequence (Q9NYA1 whole entry): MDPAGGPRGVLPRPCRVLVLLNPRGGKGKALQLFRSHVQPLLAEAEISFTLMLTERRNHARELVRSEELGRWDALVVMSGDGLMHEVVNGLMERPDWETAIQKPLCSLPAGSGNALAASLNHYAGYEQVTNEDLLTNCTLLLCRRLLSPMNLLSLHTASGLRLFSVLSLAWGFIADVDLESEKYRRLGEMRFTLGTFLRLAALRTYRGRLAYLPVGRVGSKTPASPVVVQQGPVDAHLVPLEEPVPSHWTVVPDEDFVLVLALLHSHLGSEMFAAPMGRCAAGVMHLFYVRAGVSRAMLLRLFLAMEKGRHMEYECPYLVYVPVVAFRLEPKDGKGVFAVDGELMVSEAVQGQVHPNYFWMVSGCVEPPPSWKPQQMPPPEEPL

SRSF protein kinase 1 (Homo sapiens), sequence (Q96SB4 whole entry): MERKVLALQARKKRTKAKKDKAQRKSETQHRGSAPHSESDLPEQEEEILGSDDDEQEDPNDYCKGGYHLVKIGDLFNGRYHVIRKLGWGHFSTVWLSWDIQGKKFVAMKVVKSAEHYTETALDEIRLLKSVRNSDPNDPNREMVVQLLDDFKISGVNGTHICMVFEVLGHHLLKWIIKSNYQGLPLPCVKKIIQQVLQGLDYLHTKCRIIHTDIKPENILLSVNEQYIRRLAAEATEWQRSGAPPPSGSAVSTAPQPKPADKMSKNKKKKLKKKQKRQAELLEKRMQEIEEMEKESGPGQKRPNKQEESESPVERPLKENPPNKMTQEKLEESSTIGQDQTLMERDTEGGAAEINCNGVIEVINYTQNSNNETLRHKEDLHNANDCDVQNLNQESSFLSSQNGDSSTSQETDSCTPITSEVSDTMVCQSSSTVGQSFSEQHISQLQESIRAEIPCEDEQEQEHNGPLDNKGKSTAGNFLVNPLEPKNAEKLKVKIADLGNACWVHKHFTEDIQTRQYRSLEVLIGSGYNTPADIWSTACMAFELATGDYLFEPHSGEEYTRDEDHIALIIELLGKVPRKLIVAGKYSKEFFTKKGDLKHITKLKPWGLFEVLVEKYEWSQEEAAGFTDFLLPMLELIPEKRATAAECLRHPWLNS
Mitogen-activated protein kinase 14 (Homo sapiens), sequence (Q16539 whole entry): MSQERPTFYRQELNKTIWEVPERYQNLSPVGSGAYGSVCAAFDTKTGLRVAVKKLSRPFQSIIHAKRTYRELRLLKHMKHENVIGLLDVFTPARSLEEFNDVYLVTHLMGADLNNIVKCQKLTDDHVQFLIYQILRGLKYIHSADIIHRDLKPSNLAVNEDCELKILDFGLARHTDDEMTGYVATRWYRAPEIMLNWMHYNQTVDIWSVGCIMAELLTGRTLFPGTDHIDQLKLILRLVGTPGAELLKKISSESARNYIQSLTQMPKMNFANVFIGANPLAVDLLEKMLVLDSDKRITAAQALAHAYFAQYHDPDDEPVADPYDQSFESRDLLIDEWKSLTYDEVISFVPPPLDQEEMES
Mitogen-activated protein kinase 3 (Homo sapiens), sequence (P27361 whole entry): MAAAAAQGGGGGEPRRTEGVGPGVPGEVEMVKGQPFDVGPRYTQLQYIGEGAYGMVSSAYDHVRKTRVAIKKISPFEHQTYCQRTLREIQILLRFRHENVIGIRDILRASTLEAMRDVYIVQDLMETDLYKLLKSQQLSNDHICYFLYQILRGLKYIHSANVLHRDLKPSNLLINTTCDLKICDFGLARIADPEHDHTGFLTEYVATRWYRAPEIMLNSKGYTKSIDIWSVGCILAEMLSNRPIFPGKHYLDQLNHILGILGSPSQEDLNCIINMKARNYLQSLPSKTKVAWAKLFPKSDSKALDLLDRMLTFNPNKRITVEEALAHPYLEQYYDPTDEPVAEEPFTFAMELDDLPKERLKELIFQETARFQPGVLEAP
SRSF protein kinase 3 (Homo sapiens), sequence (Q9UPE1 whole entry): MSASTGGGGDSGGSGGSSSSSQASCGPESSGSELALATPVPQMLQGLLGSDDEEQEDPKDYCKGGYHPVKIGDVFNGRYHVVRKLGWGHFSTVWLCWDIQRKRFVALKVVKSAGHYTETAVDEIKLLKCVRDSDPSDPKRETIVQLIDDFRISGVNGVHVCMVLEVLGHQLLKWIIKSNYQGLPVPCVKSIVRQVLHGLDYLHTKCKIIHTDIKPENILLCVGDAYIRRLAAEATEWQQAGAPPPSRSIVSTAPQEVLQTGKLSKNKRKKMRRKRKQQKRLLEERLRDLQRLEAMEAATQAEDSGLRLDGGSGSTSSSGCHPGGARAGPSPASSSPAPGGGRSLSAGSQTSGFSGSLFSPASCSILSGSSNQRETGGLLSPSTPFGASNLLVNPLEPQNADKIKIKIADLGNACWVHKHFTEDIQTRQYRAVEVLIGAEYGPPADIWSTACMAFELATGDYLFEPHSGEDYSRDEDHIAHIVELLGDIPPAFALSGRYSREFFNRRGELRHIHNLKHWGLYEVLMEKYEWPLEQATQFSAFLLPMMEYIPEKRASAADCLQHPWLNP
Mitogen-activated protein kinase 11 (Homo sapiens), sequence (Q15759 whole entry): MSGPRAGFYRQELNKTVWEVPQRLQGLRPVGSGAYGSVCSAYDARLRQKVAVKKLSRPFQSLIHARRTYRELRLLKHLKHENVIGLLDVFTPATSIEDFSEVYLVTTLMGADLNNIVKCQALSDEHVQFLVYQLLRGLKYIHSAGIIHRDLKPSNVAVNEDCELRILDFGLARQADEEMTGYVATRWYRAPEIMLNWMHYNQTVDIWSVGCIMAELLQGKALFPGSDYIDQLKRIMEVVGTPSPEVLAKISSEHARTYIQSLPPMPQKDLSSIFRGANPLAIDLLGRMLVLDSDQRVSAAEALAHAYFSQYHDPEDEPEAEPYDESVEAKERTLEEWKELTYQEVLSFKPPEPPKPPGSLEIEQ
Phosphatidylinositol 4,5-bisphosphate 3-kinase catalytic subunit alpha isoform (Homo sapiens), sequence (P42336 whole entry, canonical isoform): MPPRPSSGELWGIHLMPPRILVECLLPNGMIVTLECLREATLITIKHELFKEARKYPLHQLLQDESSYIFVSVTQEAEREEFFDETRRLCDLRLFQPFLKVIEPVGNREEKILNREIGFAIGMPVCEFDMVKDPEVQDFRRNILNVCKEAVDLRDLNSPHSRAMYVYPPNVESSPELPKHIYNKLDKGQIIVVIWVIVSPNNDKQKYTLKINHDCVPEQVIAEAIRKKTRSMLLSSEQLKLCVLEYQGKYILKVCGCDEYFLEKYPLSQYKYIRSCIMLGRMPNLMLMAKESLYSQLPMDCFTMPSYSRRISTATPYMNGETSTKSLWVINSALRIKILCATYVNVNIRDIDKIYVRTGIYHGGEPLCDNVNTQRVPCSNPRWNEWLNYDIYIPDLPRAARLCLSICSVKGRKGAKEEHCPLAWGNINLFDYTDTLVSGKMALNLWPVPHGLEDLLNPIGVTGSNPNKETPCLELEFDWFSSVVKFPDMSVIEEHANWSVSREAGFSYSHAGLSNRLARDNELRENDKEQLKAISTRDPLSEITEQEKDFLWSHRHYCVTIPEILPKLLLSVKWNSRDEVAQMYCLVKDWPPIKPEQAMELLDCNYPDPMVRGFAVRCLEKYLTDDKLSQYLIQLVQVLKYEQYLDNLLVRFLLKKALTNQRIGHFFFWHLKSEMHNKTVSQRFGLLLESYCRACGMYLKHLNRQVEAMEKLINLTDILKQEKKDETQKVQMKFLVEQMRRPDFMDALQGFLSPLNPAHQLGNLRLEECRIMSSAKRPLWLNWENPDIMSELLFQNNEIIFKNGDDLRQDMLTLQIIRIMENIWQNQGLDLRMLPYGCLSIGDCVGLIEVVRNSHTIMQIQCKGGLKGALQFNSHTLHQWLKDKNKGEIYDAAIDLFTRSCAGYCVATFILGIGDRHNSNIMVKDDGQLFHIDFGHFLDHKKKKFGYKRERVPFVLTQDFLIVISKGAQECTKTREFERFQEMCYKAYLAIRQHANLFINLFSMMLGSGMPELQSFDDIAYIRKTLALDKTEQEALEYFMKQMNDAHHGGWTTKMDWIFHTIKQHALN

A word on the inhibition: it is the change of the read-out against control, counted positive when it falls. Regarding `COc1cc(Nc2ncc(-c3ccccc3)o2)cc(OC)c1OC`, the inhibition in [1] was 1.29%; in test [2], -0.22%; in test [3], 0.18%; in [4], -3.46%; in test [5] it was -4.25%; in test [6], 1.4%. In addition, the inhibition was 0.04% in test [7]; -0.94% in test [8]; -1.63% in test [9]; -1.8% in [10]; -1.06% in [11]; 2.19% in [12]. The inhibition in test [13] is 1%; in [14], 0.99%; in [15], 2.57%; in test [16], 2.6%; in test [17] it was 11.4%; in test [18] it was 11.5%. Besides, the values for the inhibition in test [19] and in test [20] were 7.23% and 1.38%, respectively.
Consider `NS(=O)(=O)c1ccc(Nc2cc(-c3ccc(O)c(F)c3)n[nH]2)cc1`, for which the inhibition in [1] was -1.26%; in [2] it was -1.38%; in [3], 0.03%; in test [4], -1.03%; in [5], -2.41%; in test [6], -1.5%. The inhibition in [7] was 6.83%; in test [8], -6.82%; in [9] it was -4.19%; in [10], -2.85%; in [11] it was -2.2%; in [12] it was 1.32%. In addition, the inhibition in test [13] was 1.27%; in test [14] it was -2.99%; in test [15], 2.09%; in test [16], -0.68%; in [17], 2.48%; in test [18], 7.96%. Also, the inhibition in test [19] was 9.37%; in test [20], 3.64%.
`COc1cc2ncn(-c3cc(OCCc4ccccc4)c(C(N)=O)s3)c2cc1OC`: the inhibition in [1] is 0.82%; in [2], -1.68%; in [3] it was 0.18%; in test [4], 4.09%; in test [5], 13.1%; in test [6], 3.65%. Moreover, the inhibition in [7] is 2.87%; in [8], 4.25%; in [9] it was 1.8%; in [10] it was -0.53%; in [11], 1.89%; in test [12] it was -2.73%. The inhibition in test [13] was -4.19%; in [14], 2.08%; in [15] it was 3.83%; in test [16] it was 2.55%; in test [17] it was 5.55%; in test [18], -0.92%. Also, the inhibition in test [19] was 3.17%; in test [20], -0.54%.
In the case of `O=C(Nc1n[nH]c2cc(-c3cc(F)ccc3F)ccc12)C1CC1`, the inhibition was 0.63% in test [1]; -2.33% in test [2]; -2.21% in test [3]; 1.76% in [4]; 8.79% in test [5]; 3.95% in test [6]. In addition, the inhibition in test [7] was 7.57%; in test [8], -0.68%; in [9], 4.17%; in test [10] it was 0.34%; in test [11] it was 2.66%; in test [12] it was -2.08%. The inhibition was -4.65% in test [13]; 1.92% in test [14]; 3.65% in test [15]; 2.22% in test [16]; 4.33% in test [17]; -2.33% in test [18]. Also, the inhibition turned out to be 3.14% in test [19] and 0.01% in [20].
`O=C1NC(=O)C(c2cccc(Cl)c2)=C1Nc1ccc(Cl)c(C(=O)O)c1`: the inhibition was 3.9% in [1]; -2.79% in test [2]; 0.44% in test [3]; 1.44% in test [4]; 4.72% in test [5]; 3.66% in [6]. For the same compound, the inhibition was 4.6% in test [7]; 1.21% in test [8]; 0.67% in test [9]; 5.9% in test [10]; 1.67% in test [11]; -2.19% in test [12]. The inhibition in test [13] is -1.47%; in test [14], 3.63%; in [15] it was 1.55%; in test [16] it was 1.72%; in test [17], -0.43%; in test [18], 0.69%. The inhibition in test [19] is -0.07%; in test [20], 0.25%.
Consider `O=C(NCC1CC1)c1ccc(-c2cccc(C(=O)NC3CC3)c2)cc1`, for which the inhibition in test [1] is 0.8%; in [2], 1.6%; in test [3], 1.04%; in [4], 1.13%; in test [5] it was 13.9%; in [6], 2.37%. Besides, the inhibition in [7] was 7.97%; in test [8] it was 1.41%; in test [9] it was 3.97%; in test [10] it was 4.08%; in test [11], 1.8%; in test [12], -1.5%. The inhibition in test [13] was -3.41%; in test [14], 1.61%; in test [15], 1.53%; in [16] it was 1.94%; in [17], 2.38%; in test [18] it was -4.62%. The inhibition in [19] is -1.95%; in test [20], 0.53%.
